Compound activity from PubChem.
Sampled rows, rich in hits. Any-hit rate of the full collection: about 27%.
CYP2C19 inh = blockers of cytochrome P450 2C19 activity – biochemical, luminescence, ADME assay, primary screen. 96,000 tested, 21% active. CYP2C19 Supersomes, luciferin-H EGE luminescence, 30 min. P33261. inhibition, % at 5 µM;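 active = CYP2C19 inhibition above a set limit at 5 µM in the primary screen, cut at about 50% in these data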
CYP2C9 inhib = blockers of cytochrome P450 2C9 activity – biochemical, luminescence, ADME assay, primary screen; inhibition, % at 5 µM; 96,000 tested, 20% active; P11712; CYP2C9 Supersomes, luciferin-H conversion; AID 777, 2007;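 active = blocking of liver enzyme CYP2C9 beyond about 50% at 5 µM, limit read from the data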
CYP2C19 act = human CYP2C19 activators, primary screen, biochemical, luminescence; Cytochrome P450 2C19 (Homo sapiens), P33261; activation factor at 5 µM; recombinant CYP2C19, luciferin-H EGE luminescence; active compounds read high; 0 = fully inhibited enzyme, 1 = untreated enzyme; 96,000 tested, under 10 active; AID 1025, 2008;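 active = activation factor of at least 2 at 5 µM in the primary screen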
CYP2C9 activ = human CYP2C9 activators, primary screen, biochemical, luminescence; Cytochrome P450 2C9 (Homo sapiens), P11712; activation factor at 5 µM; 96,000 tested, 1.4% active; recombinant CYP2C9, luciferin-H conversion; active compounds read high; factor 1 = untreated enzyme, 0 = blocked;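 active = activation factor of 2 or more for CYP2C9 at a 5 µM dose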
Cav32 inh = Cav3.2 calcium influx blockers – cell-based, Fluo-4 calcium fluorescence, FDSS, MLSMR library, primary screen; Voltage-dependent T-type calcium channel subunit alpha-1H (Homo sapiens), O95180; Cav3.2-expressing cells; active compounds read low; B-score at 10 µM; 100,000 tested, 4% active;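 active = single-dose well whose peak fluorescence ratio is a statistical outlier from its plate by either plate-standardised score or position-corrected B-score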
Pyk2 oligo antag = antagonists of Pyk2 self-association, primary screen, Q293 cells, FERM NanoBiT luminescence, HTS. Protein-tyrosine kinase 2-beta (Homo sapiens), Q14289. active compounds read low. z-score (the deposit names both 25 µM and 10 µM). 99,000 tested, 0.83% active. AID 1347419, 2020;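 active = Z-score of -3 or lower, scaled per plate to the spread of control and sample wells; inactive = z-score above -3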;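 also: negative z-score means lost luminescence so less FERM oligomerization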
Numbers stand for hits.

`CN1CCN(C(=O)c2ccc(CSc3nc4ccncc4n3Cc3ccc(F)cc3)cc2)CC1` gave Cav32 inh inactive.
COc1ccc2nc(NCCO)[nH]c2c1 was read as CYP2C19 inh inactive, CYP2C9 inhib inactive, CYP2C19 act inactive, CYP2C9 activ inactive, Cav32 inh inactive and Pyk2 oligo antag inactive.
Screening c1ccc(-n2nnnc2Oc2cccc3cccnc23)cc1 returned CYP2C19 inh 90, CYP2C9 inhib inactive, CYP2C19 act inactive, CYP2C9 activ 2.7, Cav32 inh inactive and Pyk2 oligo antag inactive.
CCOC(=O)N1CCC(NC(=O)c2cc3c(-c4ccc(Cl)cc4)nn(C)c3s2)CC1 was read as Cav32 inh inactive.
`O=C(NCc1ccco1)c1ccc(Cn2c(=O)c3sccc3n(Cc3cccc(F)c3)c2=O)cc1` gave CYP2C19 inh 87, CYP2C9 inhib 85, CYP2C19 act inactive, CYP2C9 activ inactive and Cav32 inh inactive.
Screening Cc1cc(C)nc(NS(=O)(=O)c2ccc(NC(=O)CCC3COc4ccccc4O3)cc2)n1 (configuration not stated) returned CYP2C19 inh inactive, CYP2C9 inhib inactive, CYP2C19 act inactive, CYP2C9 activ inactive, Cav32 inh inactive and Pyk2 oligo antag inactive.
`Cc1ccc(Cn2nnc3c(=O)[nH]c(C4CCCN(S(=O)(=O)c5ccccc5)C4)nc32)cc1` (configuration not stated) gave CYP2C19 inh inactive, CYP2C9 inhib inactive, CYP2C19 act inactive, CYP2C9 activ inactive, Cav32 inh inactive and Pyk2 oligo antag inactive.
CCOC(=O)c1cnc2c(c(C)nn2C)c1Oc1ccc(Cl)cc1 was read as CYP2C19 inh inactive, CYP2C9 inhib inactive, CYP2C19 act inactive, CYP2C9 activ inactive, Cav32 inh -6.7 and Pyk2 oligo antag inactive.
`CCOc1ccccc1Nc1nc(-c2sc(NC(=O)c3ccccc3)nc2C)cs1` gave CYP2C19 inh inactive, CYP2C9 inhib inactive, CYP2C19 act inactive, CYP2C9 activ inactive and Cav32 inh inactive.
`c1ccc(-n2nnnc2Oc2ccc(-c3nnco3)cc2)cc1` gave Pyk2 oligo antag inactive.
O=C(COC(=O)c1cc(S(=O)(=O)N2CCOCC2)cs1)c1ccccc1 was read as CYP2C19 inh inactive, CYP2C9 inhib inactive, CYP2C19 act inactive, CYP2C9 activ inactive, Cav32 inh inactive and Pyk2 oligo antag inactive.
CN1CC(=O)NC1=NC(=O)C12CC3CC(CC(C3)C1)C2 was read as CYP2C19 inh inactive, CYP2C9 inhib inactive, CYP2C19 act inactive, CYP2C9 activ inactive, Cav32 inh inactive and Pyk2 oligo antag inactive.
Screening Nn1c(=O)c2ccccc2n2c(SCc3ccc(C(F)(F)F)cc3)nnc12 returned CYP2C19 inh inactive, CYP2C9 inhib 50, CYP2C19 act inactive, CYP2C9 activ inactive, Cav32 inh inactive and Pyk2 oligo antag inactive.
CC(=NCCN1CCN(C(=S)Nc2ccccc2)CC1)C1=C(O)CC(C)(C)CC1=O was read as CYP2C19 inh inactive, CYP2C9 inhib inactive, CYP2C19 act inactive, CYP2C9 activ inactive, Cav32 inh inactive and Pyk2 oligo antag inactive.
Screening CCOc1cc(CNCCSc2nnnn2C)cc(Br)c1OCc1ccccc1F returned CYP2C19 inh 84, CYP2C9 inhib inactive, CYP2C19 act inactive, CYP2C9 activ inactive, Cav32 inh inactive and Pyk2 oligo antag inactive.
`O=C(CSc1nnc2ccccn12)c1ccc2c(c1)OCCO2` gave CYP2C19 inh 82.1, CYP2C9 inhib inactive, CYP2C19 act inactive, CYP2C9 activ inactive, Cav32 inh inactive and Pyk2 oligo antag inactive.
Screening CCN(C(=O)c1c(C)cc(=O)oc1C)c1ccc2c(c1)OCO2 returned CYP2C19 inh inactive, CYP2C9 inhib inactive, CYP2C19 act inactive, CYP2C9 activ inactive, Cav32 inh inactive and Pyk2 oligo antag inactive.
For COc1ccc(NCc2nnc(SCC(=O)c3ccc(OC)cc3)n2C)cc1 the results were CYP2C19 inh inactive, CYP2C9 inhib inactive, CYP2C19 act inactive, CYP2C9 activ inactive, Cav32 inh inactive and Pyk2 oligo antag inactive.
Screening FC(F)(F)c1cc(-c2ccccc2)nc(N2CCCCCC2)n1 returned CYP2C19 inh inactive, CYP2C9 inhib inactive, CYP2C19 act inactive, CYP2C9 activ inactive, Cav32 inh inactive and Pyk2 oligo antag inactive.
CC1(C(=O)NC2CCCC2)CCC(=O)N1Cc1ccccc1Cl (configuration not stated) was read as CYP2C19 inh inactive, CYP2C9 inhib inactive, CYP2C19 act inactive, CYP2C9 activ 2.3, Cav32 inh inactive and Pyk2 oligo antag inactive.
Screening CCOC(=O)c1cnc(SCc2cccc(C)c2)nc1N returned CYP2C19 inh inactive, CYP2C9 inhib inactive, CYP2C19 act inactive, CYP2C9 activ inactive, Cav32 inh -4.9 and Pyk2 oligo antag inactive.
`CCOC(=O)/C=C1\SCC(=O)N1CC(=O)NC1CCCCC1` gave CYP2C19 inh 67, CYP2C9 inhib inactive, CYP2C19 act inactive, CYP2C9 activ inactive, Cav32 inh inactive and Pyk2 oligo antag inactive.
CC(Cc1cccs1)NC(=O)Nc1ccc(F)cc1 (configuration not stated) was read as CYP2C19 inh 87, CYP2C9 inhib inactive, CYP2C19 act inactive, CYP2C9 activ inactive and Pyk2 oligo antag inactive.
`O=C(Cn1nnc2c(sc3nc4c(c(-c5ccccc5)c32)CCC4)c1=O)c1ccccc1` gave CYP2C19 inh inactive, CYP2C9 inhib inactive, CYP2C19 act inactive, CYP2C9 activ inactive, Cav32 inh inactive and Pyk2 oligo antag inactive.
For CC[C@@H](C)C(N)c1cn([C@@H](CCC(=O)O)C(=O)N2CCNCC2)nn1 (some centres not stated) the results were Cav32 inh inactive.
`CCCCCn1c(Sc2nc3ccccc3s2)nc2c1c(=O)[nH]c(=O)n2C` gave CYP2C19 inh inactive, CYP2C9 inhib 51.0, CYP2C19 act inactive, CYP2C9 activ inactive, Cav32 inh inactive and Pyk2 oligo antag inactive.
COc1cc(Cl)c(S(=O)(=O)NCCN2CCOCC2)cc1Cl was read as CYP2C19 inh 82, CYP2C9 inhib inactive, CYP2C19 act inactive, CYP2C9 activ 2, Cav32 inh inactive and Pyk2 oligo antag inactive.
For COc1ccc(OC)c(CN(CCCN2CCOCC2)C(=O)Nc2ccccc2)c1 the results were Cav32 inh inactive and Pyk2 oligo antag inactive.
`O=C(Cc1coc2cc3c(cc12)CCC3)OCc1cc(=O)n2c(n1)sc1ccccc12` gave CYP2C19 inh inactive, CYP2C9 inhib inactive, CYP2C19 act inactive, CYP2C9 activ inactive, Cav32 inh inactive and Pyk2 oligo antag inactive.
For Cc1cc(NC(=O)C2CCN(S(=O)(=O)Cc3ccccc3)CC2)ccc1-n1cnnn1 the results were Cav32 inh inactive and Pyk2 oligo antag inactive.
O=C(c1ccc(Cl)c(Cl)c1)N1CCC(=O)N(C(COCc2ccccc2)Cc2ccccc2)CC1 (configuration not stated) was read as Cav32 inh -5.
